Laboratory results published in PubChem BioAssay AID1159580 (chemical genetic matrix, 2015).
The campaign covered roughly 5,500 compounds. About 2,000 (36%) were called active. Inconclusive results (about 18%) are left out. No stated cut-off is given here; in the data, active means normalized growth mostly below about 0.91 (no sharp cut-off); inconclusive means no clear call, values can overlap the other calls; inactive means mostly above about 0.92. The list shows a part of the results.

Test: chemical genetic growth profiling, strain panel (AID 1159580);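 further: tested at 20 µM; growth read once vehicle control cultures reached saturation at 30 °C; 1 = growth at the plate median or of vehicle wells; lower values mean less growth of the strain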
Settings: growth OD

Measured: normalized growth

O=C1O[C@@H](CO)[C@H](O)[C@@H](O)[C@@H]1O
inactive: S. cerevisiae deletion strains, locus YJR066W, strain TOR1, hits give low values 0.965 | S. cerevisiae deletion strains, locus YKL009W, strain mrt4, hits give low values 1.02 | S. cerevisiae deletion strains, locus YKL068W, hits give low values 0.999 | S. cerevisiae deletion strains, locus YKL085W, strain MDH1 (second series), hits give low values 0.998 | S. cerevisiae deletion strains, locus YKL085W, strain MDH1, hits give low values 0.998 | S. cerevisiae deletion strains, locus YKL160W, strain elf1, hits give low values 1.02 | S. cerevisiae deletion strains, locus YKL190W, strain CNB1, hits give low values 0.999 | S. cerevisiae deletion strains, locus YKR001C, strain vps1, hits give low values 0.985 | S. cerevisiae deletion strains, locus YKR026C, strain gcn3, hits give low values 1.01 | S. cerevisiae deletion strains, locus YKR091W, strain srl3, hits give low values 1.01 | S. cerevisiae deletion strains, locus YLL001W, strain dnm1, hits give low values 1.01 | S. cerevisiae deletion strains, locus YLL026W, hits give low values 1.02 | S. cerevisiae deletion strains, locus YLL041C, strain sdh2, hits give low values 1.02 | S. cerevisiae deletion strains, locus YLR027C, strain aat2, hits give low values 1.02 | S. cerevisiae deletion strains, locus YLR039C, strain RIC1, hits give low values 1.03 | S. cerevisiae deletion strains, locus YLR058C, strain SHM2, hits give low values 1.01 | S. cerevisiae deletion strains, locus YLR102C, strain apc9, hits give low values 1.01 | S. cerevisiae deletion strains, locus YLR113W, strain HOG1, hits give low values 0.963 | S. cerevisiae deletion strains, locus YLR221C, strain rsa3, hits give low values 1.01 | S. cerevisiae deletion strains, locus YLR258W, strain gsy2, hits give low values 1.04 | S. cerevisiae deletion strains, locus YLR262C, strain YPT6 (second series), hits give low values 1 | S. cerevisiae deletion strains, locus YLR262C, strain YPT6, hits give low values 1.08 | S. cerevisiae deletion strains, locus YLR268W, strain sec22, hits give low values 1.01 | S. cerevisiae deletion strains, locus YLR320W, strain mms22, hits give low values 1.02 | S. cerevisiae deletion strains, locus YLR330W, strain CHS5, hits give low values 1.01 | S. cerevisiae deletion strains, locus YLR342W, strain FKS1 (second series), hits give low values 1.04 | S. cerevisiae deletion strains, locus YLR342W, strain FKS1, hits give low values 1.03 | S. cerevisiae deletion strains, locus YLR357W, strain rsc2, hits give low values 1.01 | S. cerevisiae deletion strains, locus YLR370C, strain arc18, hits give low values 1.03 | S. cerevisiae deletion strains, locus YLR371W, strain rom2, hits give low values 1.01 | S. cerevisiae deletion strains, locus YLR384C, strain iki3, hits give low values 1.01 | S. cerevisiae deletion strains, locus YLR418C, strain cdc73, hits give low values 1.04 | S. cerevisiae deletion strains, locus YML016C, strain PPZ1, hits give low values 1.01 | S. cerevisiae deletion strains, locus YML032C, strain rad52, hits give low values 0.991 | S. cerevisiae deletion strains, locus YML120C, strain ndi1, hits give low values 1.01 | S. cerevisiae deletion strains, locus YML124C, strain tub3, hits give low values 1 | S. cerevisiae deletion strains, locus YMR058W, strain fet3, hits give low values 1.03 | S. cerevisiae deletion strains, locus YMR078C, strain ctf18, hits give low values 1 | S. cerevisiae deletion strains, locus YMR125W, strain sto1, hits give low values 1.02 | S. cerevisiae deletion strains, locus YMR129W, hits give low values 1.02 | S. cerevisiae deletion strains, locus YMR205C, strain PFK2, hits give low values 1.04 | S. cerevisiae deletion strains, locus YMR223W, strain ubp8, hits give low values 1.04 | S. cerevisiae deletion strains, locus YMR231W, strain pep5, hits give low values 1.02 | S. cerevisiae deletion strains, locus YMR307W, strain GAS1, hits give low values 1.05 | S. cerevisiae deletion strains, locus YNL067W, strain RPL9B, hits give low values 0.994 | S. cerevisiae deletion strains, locus YNL071W, strain lat1, hits give low values 1.02 | S. cerevisiae deletion strains, locus YNL128W, strain TEP1, hits give low values 1.02 | S. cerevisiae deletion strains, locus YNL183C, strain NPR1, hits give low values 0.944 | S. cerevisiae deletion strains, locus YNL209W, strain ssb2, hits give low values 1.03 | S. cerevisiae deletion strains, locus YNL233W, strain BNI4, hits give low values 1 | S. cerevisiae deletion strains, locus YNL248C, strain rpa49, hits give low values 1.06 | S. cerevisiae deletion strains, locus YNL250W, strain rad50, hits give low values 1.05 | S. cerevisiae deletion strains, locus YNL271C, strain bni1, hits give low values 0.993 | S. cerevisiae deletion strains, locus YNL298W, strain CLA4, hits give low values 1.01 | S. cerevisiae deletion strains, locus YNL307C, strain MCK1, hits give low values 1 | S. cerevisiae deletion strains, locus YNL322C, strain KRE1 (second series), hits give low values 1 | S. cerevisiae deletion strains, locus YNR049C, strain mso1, hits give low values 1.02 | S. cerevisiae deletion strains, locus YNR052C, strain pop2, hits give low values 1.01 | S. cerevisiae deletion strains, locus YOL006C, strain TOP1, hits give low values 0.992 | S. cerevisiae deletion strains, locus YOL012C, strain htz1 0.898 | S. cerevisiae deletion strains, locus YOL147C, strain pex11, hits give low values 1 | S. cerevisiae deletion strains, locus YOR001W, strain rrp6, hits give low values 1.01 | S. cerevisiae deletion strains, locus YOR061W, strain CKA2, hits give low values 1 | S. cerevisiae deletion strains, locus YOR069W, strain VPS5, hits give low values 1.01 | S. cerevisiae deletion strains, locus YOR070C, strain gyp1, hits give low values 1.03 | S. cerevisiae deletion strains, locus YOR080W, strain dia2, hits give low values 1.01 | S. cerevisiae deletion strains, locus YOR083W, strain WHI5, hits give low values 0.994 | S. cerevisiae deletion strains, locus YOR106W, strain vam3, hits give low values 1.01 | S. cerevisiae deletion strains, locus YOR136W, strain idh2, hits give low values 0.99 | S. cerevisiae deletion strains, locus YOR144C, strain elg1, hits give low values 1.01 | S. cerevisiae deletion strains, locus YOR184W, strain ser1, hits give low values 1 | S. cerevisiae deletion strains, locus YOR231W, strain MKK1, hits give low values 0.968 | S. cerevisiae deletion strains, locus YOR265W, strain rbl2, hits give low values 1.02 | S. cerevisiae deletion strains, locus YOR270C, strain vph1, hits give low values 1.06 | S. cerevisiae deletion strains, locus YOR290C, strain snf2, hits give low values 1.04 | S. cerevisiae deletion strains, locus YOR316C, strain cot1, hits give low values 1.01 | S. cerevisiae deletion strains, locus YPL051W, strain arl3, hits give low values 1 | S. cerevisiae deletion strains, locus YPL055C, strain LGE1, hits give low values 0.958 | S. cerevisiae deletion strains, locus YPL078C, strain atp4, hits give low values 1.03 | S. cerevisiae deletion strains, locus YPL106C, strain sse1, hits give low values 1.04 | S. cerevisiae deletion strains, locus YPL240C, strain hsp82, hits give low values 1.01 | S. cerevisiae deletion strains, locus YPL241C, strain CIN2, hits give low values 1 | S. cerevisiae deletion strains, locus YPL256C, strain CLN2, hits give low values 0.953 | S. cerevisiae deletion strains, locus YPR119W, strain clb2, hits give low values 1 | S. cerevisiae deletion strains, locus YPR141C, strain kar3, hits give low values 0.989 | S. cerevisiae deletion strains, locus YPR163C, strain tif3, hits give low values 1 | S. cerevisiae deletion strains, locus YPR167C, strain met16, hits give low values 1.01 | S. cerevisiae deletion strains, strain wtn01, hits give low values 0.997 | S. cerevisiae strains, strain wild type, hits give low values 1
